PubChem BioAssay (NCATS)
“And” between values parts separate entries of the source, which are not always exact repeats. Equal entries are not always repeated. Results filed as inconclusive are left out. The source made the active and inactive calls. Unless noted, calls come from the whole dose curve; as a rule, active = well fitted curve in the direction sought with a large enough effect; inconclusive = small, poorly fitted or top-dose-only effect, or another doubt; inactive = no such curve, though single readings can be large; an effect the other way counts as inactive or inconclusive.

Experiments:
[1] = test system: WaGa; experiment: qHTS assay to identify novel small-molecules to repurpose for Merkel cell carcinoma treatment (AID 1296009); details: MCC and control cell lines, CellTiter-Glo viability, 72 h; series mostly up to 46 µM; note: % is set by controls: 0 for no effect and ±100 for the full control effect; nearly all actives have a fitted effect of over 60% in size
Outline: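 CellTiter-Glo luminescence after 72 hr compound exposure at 37 degree celsius gave cell viability. Libraries NPC and MIPE were run as 8- and 11-point dose responses; RLUs normalized to DMSO (negative) and no-cell (cytotoxicity) controls.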

[2] = test system: C33A; experiment: Primary qHTS to identify gynecologic anti-cancer compounds using libraries of approved drugs and bioactive compounds (AID 1345084); details: Gynecologic cancer cell panel viability, ATPlite luminescence, 48 h; series mostly up to 57.5 µM; note: % is set by controls: 0 for no effect and ±100 for the full control effect; nearly all actives have a fitted effect of over 55% in size
Outline: (§1)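 Cytotoxicity screen measuring ATP content by luciferase luminescence. Each compound is applied at five concentrations for 48 h at 37 C with 5% CO2.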

[3] = test system: CAOV3; experiment: as above; details: Gynecologic cancer cell panel viability, ATPlite luminescence, 48 h; series mostly up to 57.5 µM
Outline: as §1

[4] = test system: CASKI; experiment: as above; details: Gynecologic cancer cell panel viability, ATPlite luminescence, 48 h; series mostly up to 57.5 µM
Outline: as §1

[5] = test system: Es-2; experiment: as above; details: Gynecologic cancer cell panel viability, ATPlite luminescence, 48 h; series mostly up to 57.5 µM
Outline: as §1

[6] = test system: HeLa; experiment: as above; details: Gynecologic cancer cell panel viability, ATPlite luminescence, 48 h; series mostly up to 57.5 µM
Outline: as §1

[7] = test system: Hek293T; experiment: as above; details: Gynecologic cancer cell panel viability, ATPlite luminescence, 48 h, control line for the selectivity index; series mostly up to 57.5 µM
Outline: as §1

[8] = test system: JEG-3; experiment: as above; details: Gynecologic cancer cell panel viability, ATPlite luminescence, 48 h; series mostly up to 57.5 µM
Outline: as §1

[9] = test system: OV90; experiment: as above; details: Gynecologic cancer cell panel viability, ATPlite luminescence, 48 h; series mostly up to 57.5 µM
Outline: as §1

[10] = test system: PA-1; experiment: as above; details: Gynecologic cancer cell panel viability, ATPlite luminescence, 48 h; series mostly up to 57.5 µM
Outline: as §1

[11] = test system: SKOV3; experiment: as above; details: Gynecologic cancer cell panel viability, ATPlite luminescence, 48 h; series mostly up to 57.5 µM
Outline: as §1

[12] = test system: Tov-21-G; experiment: as above; details: Gynecologic cancer cell panel viability, ATPlite luminescence, 48 h; series mostly up to 57.5 µM
Outline: as §1

[13] = test system: Tov112D; experiment: as above; details: Gynecologic cancer cell panel viability, ATPlite luminescence, 48 h; series mostly up to 57.5 µM
Outline: as §1

[14] = Drug repurposing screens with cells derived from glioblastoma tumor samples (AID 1345199); details: GBM patient neurospheres viability, ATP luminescence, 48 h; note: nearly all actives have a fitted effect of over 40% in size; note: potency is the fitted concentration of half-maximal effect; for activity, negative = cell killing: % is set by controls: 0 for no effect and ±100 for the full control effect
Outline: (§2)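 Primary testing used CD133+ neurospheres from four GBM patients, seven concentrations, 48 h exposure and ATP-based viability; confirmation added three slower-growing patient lines.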

[15] = test system: astro; experiment: as above; details: viability, ATP luminescence, 48 h; series mostly up to 45.9 µM
Outline: as §2

[16] = target: Nuclear receptor subfamily 1 group I member 2 (Rattus norvegicus) (UniProt Q9R1A7); experiment: qHTS assay for small molecule activators of the rat pregnane X receptor (rPXR) signaling pathway (AID 651751; call rule not given here; note: 0% is about no effect); details: rPXR reporter cells, luciferase (One-Glo), 24 h
[17] = qHTS assay for small molecule activators of the human pregnane X receptor (PXR) signaling pathway (AID 720659; call rule not given here; note: 0% is about no effect)
[18] = at 45.9 µM (top of the series), tumour line D
[19] = at 46 µM (top of the series), tumour line A
[20] = at 46.1 µM (top of the series), tumour line C
[21] = at 45.9 µM (top of the series), tumour line B
[22] = at 20 µM (top of the series), tumour line C
[23] = at 21.2 µM (top of the series), tumour line B
[24] = at 21.2 µM (top of the series), tumour line D

Nuclear receptor subfamily 1 group I member 2 (Rattus norvegicus), sequence (Q9R1A7 whole entry, looked up): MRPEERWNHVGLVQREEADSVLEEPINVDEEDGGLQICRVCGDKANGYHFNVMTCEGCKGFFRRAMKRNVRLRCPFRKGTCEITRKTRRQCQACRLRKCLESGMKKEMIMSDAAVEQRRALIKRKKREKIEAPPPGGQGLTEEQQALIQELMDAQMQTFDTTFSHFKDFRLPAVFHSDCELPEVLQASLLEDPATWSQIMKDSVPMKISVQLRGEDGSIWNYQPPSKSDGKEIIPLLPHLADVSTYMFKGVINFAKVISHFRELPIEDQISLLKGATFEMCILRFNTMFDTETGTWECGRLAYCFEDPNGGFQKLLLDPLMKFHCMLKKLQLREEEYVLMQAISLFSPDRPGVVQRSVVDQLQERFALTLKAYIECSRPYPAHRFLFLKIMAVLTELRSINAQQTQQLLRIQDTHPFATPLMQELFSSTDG

O=C(O)Cc1sc(-c2ccccc2)nc1-c1ccc(Cl)cc1
inactive: Potency [1] | Potency [2] | Potency [3] | Potency [4] | Potency [5] | Potency [6] | Potency [7] | Potency [8] | Potency [9] | Potency [10] | Potency [11] | Potency [12] | Potency [13] | activity, negative = cell killing [14, 18] -34% and -7.66% | activity, negative = cell killing [14, 19] -38.9% | activity, negative = cell killing [14, 20] -4.36% and -11.1% | Potency [15]

CN1[C@@H]2CC[C@H]1CC(OC(=O)C(O)c1ccccc1)C2 (stereo partly drawn)
inactive: Potency [1] | Potency [2] | Potency [3] | Potency [4] | Potency [5] | Potency [6] | Potency [7] | Potency [8] | Potency [9] | Potency [10] | Potency [11] | Potency [12] | Potency [13] | activity, negative = cell killing [14, 21] -0.798% and -13.6% and 4.01% | activity, negative = cell killing [14, 18] -19% and -5.08% and -5.73% | activity, negative = cell killing [14, 20] 11.2% and -12.9% and 5.16% | Potency [15]

Cc1cc(CC(=O)O)n(C)c1C(=O)c1ccc(Cl)cc1
inactive: Potency [1] | Potency [2] | Potency [3] | Potency [4] | Potency [5] | Potency [6] | Potency [7] | Potency [8] | Potency [9] | Potency [10] | Potency [11] | Potency [12] | Potency [13] | activity, negative = cell killing [14, 21] -19.5% and -0.106% | activity, negative = cell killing [14, 18] -15.6% and -2.2% | activity, negative = cell killing [14, 20] -19.2% and -21.6% | Potency [15] | max response [16] -6.77% | outcome [17]

Nc1ccc(S(=O)(=O)Nc2ccccc2)cc1
inactive: Potency [1] | Potency [2] | Potency [3] | Potency [4] | Potency [5] | Potency [6] | Potency [7] | Potency [8] | Potency [9] | Potency [10] | Potency [11] | Potency [12] | Potency [13] | activity, negative = cell killing [14, 21] 11.7% | activity, negative = cell killing [14, 18] -2.38% | activity, negative = cell killing [14, 20] -16.6% | Potency [15]

c1ccc(CN(CC2=NCCN2)c2ccccc2)cc1
inactive: Potency [1] | Potency [2] | Potency [3] | Potency [4] | Potency [5] | Potency [6] | Potency [7] | Potency [8] | Potency [9] | Potency [10] | Potency [11] | Potency [12] | Potency [13] | activity, negative = cell killing [14, 21] -15.8% | activity, negative = cell killing [14, 18] -19.1% | activity, negative = cell killing [14, 20] -20.7% | Potency [15]

Cc1cc2nc3c(=O)[nH]c(=O)nc-3n(C[C@H](O)[C@H](O)[C@H](O)CO)c2cc1C
inactive: Potency [1] | Potency [2] | Potency [3] | Potency [4] | Potency [5] | Potency [6] | Potency [7] | Potency [8] | Potency [9] | Potency [10] | Potency [11] | Potency [12] | Potency [13] | activity, negative = cell killing [14, 21] -19.3% and -6.89% | activity, negative = cell killing [14, 18] -1.31% and -6.94% | activity, negative = cell killing [14, 19] -12.8% and -5.49% | activity, negative = cell killing [14, 20] -0.108% and 21.1% | Potency [15] | max response [16] 2.07%

CCCCOc1cc(C(=O)OCCN(CC)CC)ccc1N
active: Potency ([14]; tumour line A) 11.2 µM
inactive: Potency [1] | Potency [2] | Potency [3] | Potency [4] | Potency [5] | Potency [6] | Potency [7] | Potency [8] | Potency [9] | Potency [10] | Potency [11] | Potency [12] | Potency [13] | activity, negative = cell killing [14, 22] -6.35% | activity, negative = cell killing [14, 23] -29.6% | Potency [15]

CCOC(=O)[C@H](CCc1ccccc1)N[C@@H](C)C(=O)N1C(=O)N(C)C[C@H]1C(=O)O
inactive: Potency [1] | Potency [2] | Potency [3] | Potency [4] | Potency [5] | Potency [6] | Potency [7] | Potency [8] | Potency [9] | Potency [10] | Potency [11] | Potency [12] | Potency [13] | activity, negative = cell killing [14, 21] -4.44% | activity, negative = cell killing [14, 18] -4.75% | activity, negative = cell killing [14, 19] -37.7% | Potency [15]

CN1CCOC(c2ccccc2)c2ccccc2C1 (stereo not drawn)
inactive: Potency [1] | Potency [2] | Potency [3] | Potency [4] | Potency [5] | Potency [6] | Potency [7] | Potency [8] | Potency [9] | Potency [10] | Potency [11] | Potency [12] | Potency [13] | activity, negative = cell killing [14, 22] 10.6% | activity, negative = cell killing [14, 23] -10.4% | activity, negative = cell killing [14, 24] -4.89% | Potency [15]

C[C@@H]1CC[C@@]2(OC1)O[C@H]1C[C@H]3[C@@H]4CC[C@H]5C[C@@H](O)CC[C@]5(C)[C@H]4CC(=O)[C@]3(C)[C@H]1[C@@H]2C
inactive: activity change, negative = cytotoxicity [1] 17.9% [at 4.84 µM] | activity change, negative = cytotoxicity [2] -0.977% [at 6.55 µM] | activity change, negative = cytotoxicity [3] -7.17% [at 6.55 µM] | activity change, negative = cytotoxicity [4] 7.56% [at 6.55 µM] | activity change, negative = cytotoxicity [5] -0.456% [at 6.55 µM] | activity change, negative = cytotoxicity [6] 1.36% [at 6.55 µM] | activity change, negative = cytotoxicity [7] 7.28% [at 6.55 µM] | activity change, negative = cytotoxicity [8] -0.879% [at 6.55 µM] | activity change, negative = cytotoxicity [9] 12.9% [at 6.55 µM] | activity change, negative = cytotoxicity [10] 9.38% [at 6.55 µM] | activity change, negative = cytotoxicity [11] 8.75% [at 6.55 µM] | activity change, negative = cytotoxicity [12] 5.68% [at 6.55 µM] | activity change, negative = cytotoxicity [13] 10.1% [at 6.55 µM] | activity, negative = cell killing [14, 22] -26.8% | activity, negative = cell killing [14, 23] -15.7% | activity, negative = cell killing [14, 24] -22.8% | Potency [15]

CCN(CC)CCNC(=O)c1cc(Cl)c(N)cc1OC
inactive: Potency [1] | Potency [2] | Potency [3] | Potency [4] | Potency [5] | Potency [6] | Potency [7] | Potency [8] | Potency [9] | Potency [10] | Potency [11] | Potency [12] | Potency [13] | activity, negative = cell killing [14, 21] -15.5% | activity, negative = cell killing [14, 18] -19.3% | activity, negative = cell killing [14, 20] 6.62% | Potency [15]

CCN(CC)C(C)CN1c2ccccc2Sc2ccccc21 (stereo not drawn)
inactive: Potency [1] | Potency [2] | Potency [3] | Potency [4] | Potency [5] | Potency [6] | Potency [7] | Potency [8] | Potency [9] | Potency [10] | Potency [11] | Potency [12] | Potency [13] | activity, negative = cell killing [14, 22] -5.52% | activity, negative = cell killing [14, 23] -16.2% | Potency [15]
active: Potency ([14]; tumour line A) 10 µM
